From PubChem BioAssay
Mcl-1 Bim block: disrupts Bim peptide binding to human Mcl-1; Q07820; Bead-based flow cytometry, Bim peptide-Mcl-1 binding; inhibition, % at 10 µM; 190,000 compounds, 0.1% hits; in the data active = inhibition above about 40%
Mcl1 Bid PPI: disrupts binding of human Mcl-1 to Bid peptide. TR-FRET Mcl-1/Bid-Dy647 peptide binding, 1536-well. Q07820. inhibition, % at 21.7 µM. 220,000 compounds, 0.97% hits;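 active = compounds that cut the binding signal by more than half at the single screening dose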;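 also: His-tagged Mcl-1 with europium anti-His antibody binding Bid BH3 peptide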
Mcl1-Noxa inh: disrupts binding of human Mcl-1 to Noxa peptide. TR-FRET Mcl-1/Noxa peptide binding, 2 h. inhibition, % at 21.7 µM. 220,000 compounds, 1.5% hits. AID 1022;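 active = compounds that cut the protein-peptide binding signal by more than 50% relative to plate controls in a single-dose test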;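 also: His-tagged Mcl-1 with rhodamine Noxa BH3 peptide and terbium anti-His antibody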
p47phox inh: inhibitors of human p47phox binding. P14598. p47phox/p22phox peptide binding, fluorescence polarization, 2 h. inhibition, % at 24.7 µM. 220,000 compounds, 0.53% hits. AID 1274;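 active = inhibition above about 30%, limit read from the data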
Target sequence (P14598 whole entry, looked up): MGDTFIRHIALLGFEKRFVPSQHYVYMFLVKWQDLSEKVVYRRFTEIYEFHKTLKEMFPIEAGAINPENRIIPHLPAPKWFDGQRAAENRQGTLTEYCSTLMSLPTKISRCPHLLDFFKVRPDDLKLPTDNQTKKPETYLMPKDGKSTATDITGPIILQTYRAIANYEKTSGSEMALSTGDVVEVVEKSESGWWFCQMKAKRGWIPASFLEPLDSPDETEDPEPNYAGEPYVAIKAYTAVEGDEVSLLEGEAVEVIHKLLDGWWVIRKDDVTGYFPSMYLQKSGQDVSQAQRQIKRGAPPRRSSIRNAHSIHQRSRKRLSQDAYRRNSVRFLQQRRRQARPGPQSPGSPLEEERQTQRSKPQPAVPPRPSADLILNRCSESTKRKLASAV
14-3-3 Bad PPI: disrupts binding of bovine 14-3-3 zeta to phospho-Bad peptide | TR-FRET 14-3-3zeta/Dy647-pBad peptide displacement, 1 h | inhibition, % at 21.7 µM | 220,000 compounds, 0.71% hits;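 active = inhibition above about 70%, limit read from the data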
Target sequence (P63103 whole entry, looked up): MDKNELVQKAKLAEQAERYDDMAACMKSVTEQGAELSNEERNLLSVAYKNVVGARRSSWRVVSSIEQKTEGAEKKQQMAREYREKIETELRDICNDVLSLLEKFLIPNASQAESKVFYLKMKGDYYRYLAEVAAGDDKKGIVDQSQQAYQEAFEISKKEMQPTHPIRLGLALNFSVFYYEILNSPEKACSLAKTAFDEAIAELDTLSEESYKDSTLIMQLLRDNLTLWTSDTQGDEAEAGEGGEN
Each line names hits and unclear results; the compound was inactive in the other large screens; [ ] = remark or other dose. Compounds with a hit are over-represented: about 3.1% of the library has one in this group of screens.

Cc1ccc(C(=O)N[C@H](C(=O)OCC(=O)NC2CCS(=O)(=O)C2)C(C)C)cc1 (stereo partly drawn)	none
COc1cc(C(=O)OCC#N)ccc1OCc1c(C)noc1C	none (no result: Mcl-1 Bim block)
O=C(c1ccc2c(c1)C(=O)N(CCCO)C2=O)c1ccc2c(c1)C(=O)N(CCCO)C2=O	none
CCOC(=O)C1=C(C)N(c2ccc(C)cc2)C(=O)/C1=C\c1ccc(O)c(OC)c1	none (no result: Mcl-1 Bim block)
COc1ccc(NC(=O)c2c3c(nc4ccccc24)CCC3)cc1S(=O)(=O)N1CCOCC1	Mcl1-Noxa inh 67
CC1=NN(C(N)=S)C(=O)C1N=Nc1ccc(O)cc1 (stereo not drawn)	Mcl1-Noxa inh 78.3
CC(=O)c1ccc(NC(=O)c2ccn(C(=O)OCC(C)C)n2)cc1	none
O=C(COc1ccc(Cl)cc1Cl)NCC(=O)N/N=C/c1c[nH]c2ccccc12	Mcl1-Noxa inh 58
Cc1cc(N2C(=O)NC(=O)CC2C)c(C)cc1C(C)C (stereo not drawn)	none
O=c1oc2ccccc2cc1-c1csc(Nc2nc3c(F)cccc3s2)n1	Mcl1-Noxa inh 70
Cc1ccc(-n2c(SCC(=O)NCCN3C(=O)CSC3=O)nnc2-c2ccccc2)cc1C	Mcl1 Bid PPI 52
CC1c2ccccc2SC(CCCN(C)C)c2ccccc21 (stereo not drawn)	none
Cn1cnnc1SCC(=O)Nc1nc(-c2ccccc2)cs1	Mcl1-Noxa inh 56
CCOc1ccccc1N1CCN(Cc2cn[nH]c2-c2ccc(F)cc2)CC1	none (no result: Mcl-1 Bim block)
COc1cccc(OC)c1-c1nn2c(-c3cc(-c4ccccc4)n[nH]3)nnc2s1	p47phox inh 54.4 (no result: Mcl-1 Bim block)
COc1ccc(C2CC(=O)c3cnc(NC(=O)c4cc(OC)cc(OC)c4)nc3C2)cc1 (stereo not drawn)	none
Cc1cccc(N2CCN(C(=O)Cc3ccc(-n4c(=O)[nH]c5ccsc5c4=O)cc3)CC2C)c1 (stereo not drawn)	Mcl1 Bid PPI 93
CCN(CC)C(=O)CSc1nc(-c2ccccc2)cc(=O)[nH]1	none
Cn1c(SCC(=O)NC2CCCC2)nnc1-c1ccc(S(=O)(=O)N2CCOCC2)cc1	none
COc1ccc(NC(C)C(=O)Nc2ccc(C#N)cc2)cc1Cl (stereo not drawn)	Mcl1 Bid PPI 88.9, Mcl1-Noxa inh 92.3
COc1ccc(C(=O)Nc2ncc3c(n2)CC(c2ccco2)CC3=O)cc1 (stereo not drawn)	Mcl1-Noxa inh 52
O=C1NN=C(c2ccc(Br)cc2)CC1c1ccc(Cl)cc1 (stereo not drawn)	none
Cc1cc(C)c(-c2cc(NC(=O)COC(=O)c3ccc(CO)cc3)n(-c3ccccc3)n2)cc1C	p47phox inh active
COc1cccc(-n2c([S-])c(C(=O)Nc3ccc(S(=O)(=O)N4CCOCC4)cc3)[n+]3cc(C(N)=O)ccc23)c1	none (no result: Mcl-1 Bim block)
Cc1[nH]c(=O)[nH]c(=O)c1S(=O)(=O)NCCc1ccc(S(N)(=O)=O)cc1	Mcl1-Noxa inh 58
CCOCCCNC(=O)c1ccccc1OC1CCN(S(C)(=O)=O)CC1	none
COc1ccc(-n2c(O)c(C=Nc3ccccc3)c3ccccc3c2=O)cc1	none
CCC(CC)NC(=O)COC(=O)c1cc(Br)ccc1Cl	Mcl1 Bid PPI 97
COc1ccccc1-c1nn2c(-c3ccco3)nnc2s1	14-3-3 Bad PPI 88.8
C/C=C(\C)C(=O)NCCN1C2=NC[C@@H](Cc3ccccc3)N2C[C@H]1Cc1ccc(O)cc1	none
Cn1c(O)c(C2=c3ccccc3=NC2=O)sc1=Nc1ccc(Cl)cc1	none
COc1ccc(C2=NN(C(=O)CCCC(=O)O)C(c3cn(-c4ccccc4)nc3-c3ccccc3)C2)cc1 (stereo not drawn)	none (no result: Mcl-1 Bim block)
CCCCOc1ccc(Cc2c(Cl)nc(SC)nc2N2CCOCC2)cc1	Mcl-1 Bim block 45
COC(=O)c1cc(S(=O)(=O)NCc2ccc(S(N)(=O)=O)cc2)oc1C	none (no result: Mcl-1 Bim block)
Cc1ccccc1NC(=S)NNC(=O)c1ccncc1	none
COc1ccc(Oc2nnc(-c3ccc(C)cc3)c3ccccc23)cc1	14-3-3 Bad PPI 89
O=C(COc1ccc(Cl)cc1Cl)Nc1c(-c2cccs2)nc2ccccn12	Mcl1-Noxa inh 52
O=C(O)CCN1C(=O)/C(=C\c2ccncc2)SC1=S	none
N#C/C(=C\c1ccc(/C=C(/C#N)c2nn(CCO)c(N)c2C#N)cc1)c1nn(CCO)c(N)c1C#N	Mcl1 Bid PPI 62, Mcl1-Noxa inh 58
Cc1ccc(-n2nc(C)c3c(C)c(CCC(=O)NCc4ccccc4)c(C)nc32)cc1	p47phox inh 130
CCn1cc(C(=O)NCc2ccco2)c(=O)c2cc(S(=O)(=O)N3CCCC3)ccc21	none
Cc1ccc(-c2nc(CS(=O)CC(=O)NCCC(C)C)c(C)o2)cc1 (stereo not drawn)	none
COc1cccc(Oc2c(C)oc3c(CN4CCCC4)c(O)ccc3c2=O)c1	Mcl1 Bid PPI 96 (no result: Mcl-1 Bim block)
O=C(CSc1nnc(SCc2ccc(Cl)cc2)s1)N/N=C/c1c[nH]c2ccccc12	Mcl1 Bid PPI 92, Mcl1-Noxa inh 65, p47phox inh 43, 14-3-3 Bad PPI 90[fluorescence artefact?]
Cc1ccc(C2(CCNCc3ccc(N(C)C)cc3)CCOC(C(C)C)C2)cc1 (stereo not drawn)	Mcl1-Noxa inh 56
CCOc1cc(/C=C2/NC(=O)NC2=O)cc(Br)c1OCc1ccc(C(=O)O)cc1	none
Cn1cc(C(=O)Nc2ccc(F)c(Cl)c2)cn1	none
CCCCCC#CCC#CCC#CCC#CCCCC(=O)O	Mcl1 Bid PPI 100, Mcl1-Noxa inh 103, 14-3-3 Bad PPI 89
COCc1cc(/C=N\NC(=O)COc2ccccc2)ccc1OC	none (no result: Mcl-1 Bim block)
COc1ccc(-c2nc3ccccc3c(=O)n2CCOc2c(C)cccc2C)cc1	none
Cn1c(=O)c2c(nc(N3CCCCCC3)n2CC(O)COc2ccccc2)n(C)c1=O (stereo not drawn)	14-3-3 Bad PPI 72
CCOc1ccc(CNc2ccc(S(N)(=O)=O)cc2)cc1	none
CC1(C)CC2CC(C)(CN2C(=O)c2ccccc2)C1 (stereo not drawn)	none
O=C(C1CCCN1S(=O)(=O)c1cccc2nsnc12)N1CCCCCC1 (stereo not drawn)	none (no result: Mcl-1 Bim block)
Cc1c(NC(=O)C(C)OC(=O)c2c3c(nc4ccccc24)CCC3)c(=O)n(-c2ccccc2)n1C (stereo not drawn)	Mcl1-Noxa inh 54
CCc1cc2c(=O)nc3n(c2s1)Cc1ccccc1/C3=C(/O)c1ccc(F)cc1	none
Cc1ccc(C2C3C(=O)N(c4ccc(C)cc4)C(=O)C3N3CCCN23)cc1 (stereo not drawn)	none (no result: Mcl-1 Bim block)
Cc1ccccc1N/C(SCc1cccc(Br)c1)=C(/C#N)C(N)=O	14-3-3 Bad PPI 71[fluorescence artefact?]
CCCOc1ccc(-c2c(C(=O)N/N=C/c3ccc(OCC)cc3)nnn2-c2nonc2N)cc1	none
Cc1cc([N+](=O)[O-])c(C)cc1-c1ccc(/C=N/NC(=O)Cn2nnnc2N)o1	Mcl1 Bid PPI 53, Mcl1-Noxa inh 55, 14-3-3 Bad PPI 88
O=C(/C=C/c1ccco1)Nc1ccccc1C(=O)O	Mcl1-Noxa inh 52
Cc1c(Cc2ccccc2)sc(/N=C/c2c(O)ccc3ccccc23)c1C(N)=O	Mcl1 Bid PPI 53.1
Cc1cccc(NC(=O)CN2C(=O)N/C(=C/c3ccc(C)o3)C2=O)c1	Mcl1-Noxa inh 85
O=C(Nc1ccccc1C(=O)O)c1ccc(NC(=O)c2ccc(Br)o2)cc1	p47phox inh 90
CC(C)c1ccc(Nc2c([N+](=O)[O-])c(=O)n(C)c3ccccc23)cc1	none (no result: Mcl-1 Bim block)
Cc1ccc(C(C)C)c(OCc2nc(-c3nonc3N)no2)c1	p47phox inh 166
